ATXN2 expr inh: ATXN2 expression inhibition. 360,000 tested, 0.72% active. Potency, µM (highest dose often 57 µM), most hits filed as inhibitors. AID 1745845. HEK-293 ATXN2-luciferase reporter, luminescence, 24 h; also: nearly all actives have a fitted effect of over 55% in size
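qHTS (up to 57 uM final) was run with 24 h compound exposure of reporter cells at 37 °C. Each well was multiplexed: SteadyGlo luminescence measured ATXN2-luciferase expression after a fluorogenic Gly-Phe-AFC viability readout (25 uM final).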
USP1-UAF1 inh: inhibitors of human USP1/UAF1 deubiquitinase. recombinant USP1/UAF1, Ub-Rhodamine cleavage fluorescence. Potency, µM (titrated, usually from 57.1 µM), hits mostly inhibitors. 390,000 tested, 0.23% active. AID 743255; also: nearly all actives have a fitted effect of over 60% in size
Target sequence (O94782 whole entry, looked up): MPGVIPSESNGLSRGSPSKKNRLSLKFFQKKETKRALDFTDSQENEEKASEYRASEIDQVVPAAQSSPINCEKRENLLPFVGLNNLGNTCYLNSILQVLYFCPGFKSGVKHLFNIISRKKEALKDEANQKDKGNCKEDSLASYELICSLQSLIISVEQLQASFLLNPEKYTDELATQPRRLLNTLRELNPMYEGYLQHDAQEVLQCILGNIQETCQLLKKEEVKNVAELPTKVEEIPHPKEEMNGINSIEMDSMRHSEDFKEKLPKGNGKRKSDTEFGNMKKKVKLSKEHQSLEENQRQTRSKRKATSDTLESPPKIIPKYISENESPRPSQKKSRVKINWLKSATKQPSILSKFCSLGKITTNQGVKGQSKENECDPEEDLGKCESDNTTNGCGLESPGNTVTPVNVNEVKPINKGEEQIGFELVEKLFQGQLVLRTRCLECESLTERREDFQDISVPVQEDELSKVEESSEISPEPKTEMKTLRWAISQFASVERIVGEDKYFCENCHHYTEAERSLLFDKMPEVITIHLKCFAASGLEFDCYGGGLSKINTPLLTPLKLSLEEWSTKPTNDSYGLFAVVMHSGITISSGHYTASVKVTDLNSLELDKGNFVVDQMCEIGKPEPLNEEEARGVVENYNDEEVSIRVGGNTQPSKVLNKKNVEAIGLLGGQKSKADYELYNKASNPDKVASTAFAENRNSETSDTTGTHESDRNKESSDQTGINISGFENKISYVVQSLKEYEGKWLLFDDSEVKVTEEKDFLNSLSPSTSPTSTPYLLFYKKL
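USP1/UAF1 complex at 1 nM was preincubated with compound for 15 min at room temperature, then Ub-Rho substrate (150nM final) was added. Fluorescence (480/540 nm) was read kinetically, 6 reads every 60 seconds.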
USP2a block: blocks human ubiquitin-specific protease USP2a; O75604; Potency, µM (titrated, usually from 38.3 µM), hits mostly inhibitors; USP2 core, Ub-CHOP2 coupled fluorogenic reporter, 485/531; 330,000 tested, 0.01% active
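Deubiquitinase activity read as fluorescence (485/531 nm) after Ub-CHOP2 cleavage activates the enterokinase reporter on its substrate; USP2 core 10nM, Ub-CHOP2 and substrate 25nM each, 30min compound preincubation then 60min RT; data normalized to NEM, curves fitted.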
S2 tox: reduces viability in counter-screen for ATXN expression inhibitors; AID 651635; Potency, µM (top dose mostly 56.7 µM), hits mostly cytotoxic; 400,000 tested, 0.49% active; S2 cells (HEK-293 line with an ATXN2-luciferase reporter) viability, CellTiter-Fluor protease fluorescence, 24 h; also: nearly all actives have a fitted effect of over 40% in size
IL1B secr inh: blocks inflammasome-driven IL-1 beta release. THP-1 LPS/ATP IL-1B secretion, AlphaLISA, 16 h; stronger effect = lower value. activity change, % at 57.5 µM. 360,000 tested, 4.7% active. AID 743279; in the data active = activity change below about -50%; inconclusive = mostly about -30% to -49%
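Secreted IL-1B measured by AlphaLISA bead assay after 16 h compound exposure of THP-1 cells; compounds (final up to 57.5 uM) added 1 h before LPS (250 ng/mL) and ATP (1.25 mM) stimulation; lower signal means less secretion.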
Hits are given with their value. This is a sample that favours compounds with a hit; in the whole collection about 4.8% have one here. Unless noted, calls follow the shape of the dose curve; as a rule, active = well fitted curve in the direction sought with a large enough effect; inconclusive = small, poorly fitted or top-dose-only effect, or another doubt; inactive = no such curve, though single readings can be large; an effect the other way counts as inactive or inconclusive.

Results for O=C(CSc1nnc(-c2cccs2)n1Cc1ccccc1)NCc1ccc2c(c1)OCO2 ?
ATXN2 expr inh: inactive; USP1-UAF1 inh: inactive; USP2a block: inactive; S2 tox: inactive; IL1B secr inh: -61

What do the screens show for `Cc1cccnc1Nc1nc(-c2ccccc2)cs1`?
ATXN2 expr inh: inactive; USP1-UAF1 inh: inactive; USP2a block: inactive; S2 tox: inactive; IL1B secr inh: inactive

What do the screens show for `CCCNC(=O)[C@H]1O[C@H]1C(=O)N[C@H](C(=O)N1CCC[C@@H]1C(=O)OC)C(C)CC` (some centres undefined)?
ATXN2 expr inh: 22µM

Results for Cc1sc2ncn(CC(=O)N3CCN(c4cccc(Cl)c4)CC3)c(=O)c2c1S(=O)(=O)N1CCC(C)CC1 ?
ATXN2 expr inh: inactive; USP1-UAF1 inh: inactive; S2 tox: inconclusive

How did COc1ccc(-c2ccc(=O)n(Cc3cccc(Cl)c3)n2)cc1 do in these assays?
ATXN2 expr inh: inactive; USP1-UAF1 inh: inactive; USP2a block: inactive; S2 tox: inactive; IL1B secr inh: -51

Results for CC(C)(C)C(=O)[C@@H]1[C@@H]2C(=O)N(C3CCCCC3)C(=O)[C@@H]2[C@H]2c3ccccc3C=CN12 ?
USP1-UAF1 inh: 25µM; USP2a block: inactive; IL1B secr inh: inactive

What do the screens show for `Cc1ccccc1NC(=O)C1C2/C=C\CCCCC21` (centres undefined)?
ATXN2 expr inh: inactive; USP1-UAF1 inh: inactive; USP2a block: inactive; S2 tox: inactive; IL1B secr inh: inactive

What do the screens show for `CCC1CN(CCNC(=O)c2cc(C)nn2CC)Cc2cc(OC)ccc2O1` (centres undefined)?
S2 tox: inactive

Results for Cc1ccc(OCCn2nnc3sc4c(c3c2=O)CCC(C(C)(C)C)C4)cc1 (centres undefined) ?
ATXN2 expr inh: inactive; USP1-UAF1 inh: inactive; S2 tox: inactive

How did CCOC(=O)c1ccccc1NC(=O)CSc1ccc(-c2sc(C)nc2C)nn1 do in these assays?
USP1-UAF1 inh: inactive

Results for COc1cc2c(C#CCCO)c(-c3ccc(C#N)cc3)oc(=O)c2cc1OC ?
ATXN2 expr inh: inactive; USP1-UAF1 inh: inactive; USP2a block: inactive; IL1B secr inh: inactive

Results for COc1ccc2c(c1)-c1nc(-n3ncc(C(=O)N(C)CC4CCCN(C)C4)c3C3CC3)ncc1CC2 (centres undefined) ?
S2 tox: inactive

Results for Cc1cc(C(=O)NCC2CCC3(CCN(Cc4cc(F)ccc4F)CC3)O2)n(C)n1 (centres undefined) ?
S2 tox: inactive

Results for COC(=O)Nc1ccc2c(c1)N(C(=O)CCN(C)C)c1ccccc1CC2 ?
ATXN2 expr inh: inactive; USP1-UAF1 inh: inactive; USP2a block: inactive; S2 tox: inactive; IL1B secr inh: -56.6

Results for O=C1c2cccc3cccc(c23)C(=O)N1CCN1CCN(CC(O)COc2ccc3ccccc3c2)CC1 (centres undefined) ?
ATXN2 expr inh: inconclusive; USP1-UAF1 inh: inactive; USP2a block: inactive; S2 tox: inconclusive; IL1B secr inh: inactive

How did CC(=O)Nc1ccc(-c2ccnc3c2CC(C)(C(=O)Nc2ccc4c(c2)OCO4)O3)cc1 (centres undefined) do in these assays?
ATXN2 expr inh: inactive; S2 tox: inconclusive; IL1B secr inh: -51

What do the screens show for `CCc1ccc(CNC(=O)Cn2nc(-c3ccccc3)ccc2=O)cc1`?
ATXN2 expr inh: inactive; USP1-UAF1 inh: inactive; USP2a block: inactive; S2 tox: inactive; IL1B secr inh: -87

How did N=c1n(CCO)c2ccccc2n1Cc1ccc(Cl)cc1 do in these assays?
ATXN2 expr inh: inactive; USP1-UAF1 inh: inactive; USP2a block: inactive; S2 tox: inactive; IL1B secr inh: -51.7

What do the screens show for `COc1cc2c(cc1OC)CN(CCc1ccc(NC(=O)c3cccc4c(=O)c5cccc(OC)c5[nH]c34)cc1)CC2`?
ATXN2 expr inh: inactive

What do the screens show for `Nc1nnnn1/N=C\c1ccc(Cl)c([N+](=O)[O-])c1`?
ATXN2 expr inh: inactive; USP1-UAF1 inh: inactive; USP2a block: inactive; S2 tox: inactive; IL1B secr inh: -61

What do the screens show for `COC(=O)c1cnn(-c2ccc(C(=O)Nc3cccc(C(C)=O)c3)cc2)c1N`?
ATXN2 expr inh: inactive; USP1-UAF1 inh: inactive; USP2a block: inactive; S2 tox: inactive

Results for COC(=O)c1sc(-c2ccc(C(C)(C)C)cc2)cc1NC(=O)c1ccccc1C(=O)O ?
ATXN2 expr inh: inactive; USP1-UAF1 inh: 28µM; USP2a block: inactive; S2 tox: inconclusive; IL1B secr inh: inactive

Results for Cn1c(=O)c2cc(NC(=O)NCc3ccc(Cl)cc3Cl)ccc2n1Cc1ccccc1 ?
ATXN2 expr inh: inactive; S2 tox: inactive; IL1B secr inh: -60

How did COc1cc(/C=C/C(=O)OCC(=O)N2CCC(C)CC2)ccc1O do in these assays?
ATXN2 expr inh: inactive; USP1-UAF1 inh: inactive; USP2a block: inactive; S2 tox: inactive; IL1B secr inh: inactive

Results for O=C(CNC1CCCCC1)NN=C(c1ccccc1)c1ccccc1 ?
ATXN2 expr inh: inactive; USP1-UAF1 inh: inactive; USP2a block: inactive; S2 tox: inactive; IL1B secr inh: -64

Results for COc1ccc(-c2nc(C#N)c(N3CCCCCC3)o2)cc1 ?
ATXN2 expr inh: inactive; USP1-UAF1 inh: inactive; USP2a block: inactive; S2 tox: inactive; IL1B secr inh: -63

Results for Cc1ccc2oc(-c3ccc(C)c(NC(=O)/C=C/c4ccco4)c3)nc2c1 ?
ATXN2 expr inh: inactive; USP1-UAF1 inh: inactive; S2 tox: inactive

How did COc1ccc(OC)c(CNC(=O)c2ccc(N3Cc4ccccc4Oc4ncccc43)s2)c1 do in these assays?
USP1-UAF1 inh: inactive

Results for CCN1/C(=C/C=C/C=C/C=C/c2sc3ccccc3[n+]2CC)Sc2ccccc21 ?
ATXN2 expr inh: inconclusive; USP1-UAF1 inh: inconclusive; USP2a block: inactive; S2 tox: inconclusive; IL1B secr inh: inconclusive

What do the screens show for `CCOC(=O)/C(=C\C=C\c1ccccc1)NC(=O)c1ccccc1`?
ATXN2 expr inh: inactive; USP1-UAF1 inh: inactive; USP2a block: inactive; S2 tox: inactive; IL1B secr inh: -89.9

Results for Cc1cc2[nH]c3c(c[n+](C)c4ccccc34)c2cc1C ?
ATXN2 expr inh: inconclusive; USP1-UAF1 inh: inactive; USP2a block: inactive; IL1B secr inh: -99

Results for COC(=O)C1=C(C)N(Cc2ccccc2)C(=NCCCCO)N[C@H]1c1cccc(C(F)(F)F)c1 ?
ATXN2 expr inh: inactive; USP1-UAF1 inh: inconclusive; USP2a block: inactive; S2 tox: inconclusive; IL1B secr inh: inconclusive

Source: PubChem BioAssay (National Center for Advancing Translational Sciences (NCATS))
